In PubChem BioAssay (NCI):
This is part of a sample that, as a whole, favours compounds with a hit. Of some 83,000 tested, about 20% had one in any assay.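 48-hour exposure, single concentration, 96-well plates; percent growth endpoint where 0 means no net growth. Active: below 10.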 Values without a mark were called inactive. Active and inactive are the calls of the source.

The compounds below were run on SF-539 CNS (assay: NCI-60 one-dose screen, 48 h (100 = growth as untreated, 0 = no growth, -100 = all killed)). Conditions: 10 µM unless noted.

| Structure (SMILES) | growth |
| --- | --- |
| Cc1nc(Nc2ccc(N)cc2)c2ccccc2n1 | 96% |
| COc1cccc(/C=C2\COc3ccc(O)cc3C2=O)c1OC | 72.2% |
| CC(C)c1ccc(NC(=O)Cc2ccc(Nc3ncnc4cc(-c5cnn(CCN(C)C)c5)ccc34)cc2)cc1 | -88.8% [30 µM] (active) |
| O=C1c2cccc3c(-c4ccc(-c5nc6c7ccccc7c7ccccc7c6[nH]5)cc4)ccc(c23)C(=O)N1CCN1CCNCC1 | 73.8% |
| O=C1/C(=C/c2ccc([N+](=O)[O-])cc2)COc2ccc(O)c(O)c21 | -91.6% (active) |
| Cn1ccnc1C(=O)/C=C/c1ccc(C(=O)Nc2ccc(S(F)(F)(F)(F)F)cc2)cc1 | -37.1% (active) |
| COc1ccc(OC)c(C(=O)Nc2cccc(-c3cc(=O)c4ccccc4o3)c2)c1 | 84.4% |
| C=C1C(=O)O[C@H]2[C@H]1CC/C(COC(=O)/C=C\C(=O)NCc1ccc(Cn3c(=O)sn(CCCI)c3=O)cc1)=C\CC[C@@]1(C)O[C@@H]21 | -98.7% (active) |
